Measurements from PubChem BioAssay.
The source made the active and inactive calls.

Key:
[1] = test system: Plasmodium falciparum Sir2 (PF13_0152, Sir2A); assay: Plasmodium falciparum Sir2A binding compounds – biochemical, small-molecule microarray, 635 nm fluorescence, primary screen (AID 1098); details: fluorescence 635 nm, higher = more signal;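 also: score merges spot fluorescence intensity with its signal-to-noise ratio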
[2] = probe aDKK1 binding to arrayed compounds – biochemical, biotinylated probe, 635/667 nm fluorescence, primary screen (AID 1099); details: small-molecule microarray, higher = more signal;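 also: score merges 667nm spot fluorescence with signal to noise across triplicate slides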
[3] = probe aCHRDL2 binding to arrayed compounds – biochemical, biotinylated probe, 635/667 nm fluorescence, primary screen (AID 1100); details: small-molecule microarray, higher = more signal
[4] = change in splice reporter luminescence, either direction, cell-based, HEK293, spliceosome inhibition project, primary screen (AID 1101); details: HEK293 splicing luciferase reporter, 24 h, higher = more signal, called active from +8 up or from −8 down;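 also: HEK293 cells carrying a splicing-competent luciferase reporter gene; test concentration not given here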
[5] = target: Fibroblast growth factor 10 (Homo sapiens) (UniProt O15520); assay: compounds binding fibroblast growth factor 10 – biochemical, small-molecule microarray, 635 nm fluorescence, primary screen (AID 1102); details: FGF10 binding, fluorescence 635 nm, higher = more signal
[6] = test system: glycogen synthase kinase-3 (GSK3A per assay name; protocol says GSK3B); assay: compounds binding glycogen synthase kinase-3 – biochemical, small-molecule microarray, 635 nm fluorescence, GSK3A, primary screen (AID 1103); details: fluorescence 635 nm, higher = more signal; also: the record names both GSK3A and GSK3B
[7] = target: Epidermal growth factor receptor (Homo sapiens) (UniProt P00533); assay: compounds binding epidermal growth factor receptor – biochemical, small-molecule microarray, 635 nm fluorescence, primary screen (AID 1104); details: EGFR binding, higher = more signal;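 also: score merges 667 nm emission intensity with spot signal to noise over triplicate slides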
[8] = target: Follistatin-related protein 3 (Homo sapiens) (UniProt O95633); assay: compounds binding follistatin-related protein 3 – biochemical, small-molecule microarray, 635 nm fluorescence, primary screen (AID 1105); details: FSTL3 binding, higher = more signal;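 also: score merges emission near 667 nm and signal to noise per printed spot across three slides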
[9] = target: Dickkopf-related protein 1 (Homo sapiens) (UniProt O94907); assay: small molecules binding DKK1 protein – biochemical, small-molecule microarray, 635 nm fluorescence scan, primary screen (AID 1106); details: higher = more signal;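 also: score merges emission near 667 nm with signal to noise over three replicate slides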
[10] = test system: Inhibin beta A chain (activin A); assay: small molecules binding activin A – biochemical, small-molecule microarray, 635 nm fluorescence scan, primary screen (AID 1107); details: INHBA, higher = more signal;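 also: mouse activin A protein probed at 4.33 µg/mL on printed slides; score merges bound-protein fluorescence near 667 nm with spot signal-to-noise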
[11] = test system: Human papillomavirus type 1a protein E7 (residues 44-93); assay: small molecules binding HPV E7 44-93 – biochemical, small-molecule microarray, residues 44-93, 635 nm fluorescence, primary screen (AID 1108); details: fluorescence 635 nm, higher = more signal;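 also: E7 fragment applied at 1 µg/mL in TBST for 1 h at 4 C; score combines spot fluorescence with its signal to noise ratio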
[12] = hepatitis C replication reporter changes, two-sided – Huh7 cells, luciferase reporter, HCV replication inhibitor project, primary screen (AID 1109); details: Huh7 HCV replicon luciferase reporter, 48 h; higher = more signal;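 also: huh7 hepatoma cells harbouring a luciferase neomycin HCV replicon reporter; luciferase luminescence as measure of HCV replicon replication; test concentration not given here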
[13] = target: Left-right determination factor 2 (Homo sapiens) (UniProt O00292); assay: small molecules binding LEFTY2 protein – biochemical, small-molecule microarray, 635 nm fluorescence scan, primary screen (AID 1110); details: higher = more signal
[14] = target: Calmodulin-1 (Homo sapiens) (UniProt P0DP23); assay: small molecules binding calmodulin-1 with EGTA – biochemical, small-molecule microarray, Cy5-labelled CALM1, profiling panel (AID 1111); details: Cy5-CALM1 binding fluorescence, higher = more signal;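 also: labelled calmodulin applied in Tris saline Tween buffer holding calcium plus EGTA and DTT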
[15] = target: Calmodulin-1 (Homo sapiens) (UniProt P0DP23); assay: small molecules binding Ca-loaded calmodulin-1 – biochemical, small-molecule microarray, Cy5-labelled CALM1, plus calcium, artefact control for SMM control-protein annotation, profiling panel (AID 1112); details: Cy5-CALM1 binding fluorescence, higher = more signal;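 also: score merges spot fluorescence with signal to noise from triplicate slides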
[16] = probe aWnt5a binding to arrayed compounds – biochemical, biotinylated probe, 635/667 nm fluorescence, primary screen (AID 1113); details: small-molecule microarray, higher = more signal;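 also: score merges 667 nm fluorescence intensity with signal-to-noise per printed feature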
[17] = probe aShh binding to arrayed compounds – biochemical, biotinylated probe, 635/667 nm fluorescence, primary screen (AID 1114); details: small-molecule microarray, higher = more signal;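 also: probe is biotin-labelled aShh protein from a stem cell growth factor screen; measures binding of labelled protein to compounds printed on the slide; score merges feature fluorescence at 667 nm with signal-to-noise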
[18] = probe aNog binding to arrayed compounds – biochemical, biotinylated probe, 635/667 nm fluorescence, primary screen (AID 1115); details: small-molecule microarray, higher = more signal;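 also: probe is biotinylated aNog protein used at 0.15 µg/mL for 1 h at 4 C; z-score combines 667 nm fluorescence of each spot with its signal to noise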
[19] = target: Torsin-1A-interacting protein 1 (Homo sapiens) (UniProt Q5JTV8); assay: compound microarray binding of lysate hLAP1 – cell lysate, small-molecule microarray, COS7 lysate, 635/667 nm fluorescence, primary screen (AID 1116); details: 635 nm fluorescence, higher = more signal
[20] = target: Alpha-bungarotoxin (Bungarus multicinctus) (UniProt P60615); assay: compounds binding labelled alpha-BTX control protein – biochemical, small-molecule microarray, Alexa647 label, 635/667 nm fluorescence, artefact control for SMM control protein annotation, profiling panel (AID 1117); details: alpha-BTX-A647 binding fluorescence, higher = more signal
Alpha-bungarotoxin (Bungarus multicinctus), sequence (P60615 whole entry, looked up): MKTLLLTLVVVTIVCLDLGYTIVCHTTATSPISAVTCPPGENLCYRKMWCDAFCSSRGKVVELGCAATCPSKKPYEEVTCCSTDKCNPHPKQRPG

Torsin-1A-interacting protein 1 (Homo sapiens), sequence (Q5JTV8 whole entry, looked up): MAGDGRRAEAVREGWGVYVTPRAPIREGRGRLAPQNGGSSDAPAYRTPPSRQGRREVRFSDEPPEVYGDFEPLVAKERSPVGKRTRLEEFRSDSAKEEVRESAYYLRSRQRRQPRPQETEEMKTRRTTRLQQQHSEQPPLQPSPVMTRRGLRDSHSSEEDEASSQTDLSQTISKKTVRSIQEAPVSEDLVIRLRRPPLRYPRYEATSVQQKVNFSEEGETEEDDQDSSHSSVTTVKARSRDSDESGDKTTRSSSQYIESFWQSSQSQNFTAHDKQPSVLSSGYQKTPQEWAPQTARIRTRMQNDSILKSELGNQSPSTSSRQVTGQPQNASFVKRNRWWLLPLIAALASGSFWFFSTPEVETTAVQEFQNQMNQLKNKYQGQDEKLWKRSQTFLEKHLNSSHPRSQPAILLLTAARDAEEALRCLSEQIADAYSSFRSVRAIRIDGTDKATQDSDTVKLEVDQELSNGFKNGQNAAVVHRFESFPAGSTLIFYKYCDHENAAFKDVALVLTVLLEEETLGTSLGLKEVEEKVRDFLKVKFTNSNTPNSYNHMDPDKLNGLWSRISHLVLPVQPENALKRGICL
Dickkopf-related protein 1 (Homo sapiens), sequence (O94907 whole entry, looked up): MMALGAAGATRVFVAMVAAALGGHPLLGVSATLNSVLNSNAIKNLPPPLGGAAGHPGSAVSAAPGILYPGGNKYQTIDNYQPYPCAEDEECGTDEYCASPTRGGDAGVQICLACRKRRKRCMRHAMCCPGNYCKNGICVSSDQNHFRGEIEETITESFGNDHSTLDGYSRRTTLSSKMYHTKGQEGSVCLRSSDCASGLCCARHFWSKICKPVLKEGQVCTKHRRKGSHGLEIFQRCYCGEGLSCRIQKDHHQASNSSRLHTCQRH
Fibroblast growth factor 10 (Homo sapiens), sequence (O15520 whole entry, looked up): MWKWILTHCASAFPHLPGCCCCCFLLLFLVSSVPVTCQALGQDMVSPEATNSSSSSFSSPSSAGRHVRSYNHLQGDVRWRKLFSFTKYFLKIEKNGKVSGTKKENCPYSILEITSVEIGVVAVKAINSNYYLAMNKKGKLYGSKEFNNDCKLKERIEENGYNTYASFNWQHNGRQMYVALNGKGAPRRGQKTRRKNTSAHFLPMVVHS
Epidermal growth factor receptor (Homo sapiens), sequence (P00533 whole entry, looked up): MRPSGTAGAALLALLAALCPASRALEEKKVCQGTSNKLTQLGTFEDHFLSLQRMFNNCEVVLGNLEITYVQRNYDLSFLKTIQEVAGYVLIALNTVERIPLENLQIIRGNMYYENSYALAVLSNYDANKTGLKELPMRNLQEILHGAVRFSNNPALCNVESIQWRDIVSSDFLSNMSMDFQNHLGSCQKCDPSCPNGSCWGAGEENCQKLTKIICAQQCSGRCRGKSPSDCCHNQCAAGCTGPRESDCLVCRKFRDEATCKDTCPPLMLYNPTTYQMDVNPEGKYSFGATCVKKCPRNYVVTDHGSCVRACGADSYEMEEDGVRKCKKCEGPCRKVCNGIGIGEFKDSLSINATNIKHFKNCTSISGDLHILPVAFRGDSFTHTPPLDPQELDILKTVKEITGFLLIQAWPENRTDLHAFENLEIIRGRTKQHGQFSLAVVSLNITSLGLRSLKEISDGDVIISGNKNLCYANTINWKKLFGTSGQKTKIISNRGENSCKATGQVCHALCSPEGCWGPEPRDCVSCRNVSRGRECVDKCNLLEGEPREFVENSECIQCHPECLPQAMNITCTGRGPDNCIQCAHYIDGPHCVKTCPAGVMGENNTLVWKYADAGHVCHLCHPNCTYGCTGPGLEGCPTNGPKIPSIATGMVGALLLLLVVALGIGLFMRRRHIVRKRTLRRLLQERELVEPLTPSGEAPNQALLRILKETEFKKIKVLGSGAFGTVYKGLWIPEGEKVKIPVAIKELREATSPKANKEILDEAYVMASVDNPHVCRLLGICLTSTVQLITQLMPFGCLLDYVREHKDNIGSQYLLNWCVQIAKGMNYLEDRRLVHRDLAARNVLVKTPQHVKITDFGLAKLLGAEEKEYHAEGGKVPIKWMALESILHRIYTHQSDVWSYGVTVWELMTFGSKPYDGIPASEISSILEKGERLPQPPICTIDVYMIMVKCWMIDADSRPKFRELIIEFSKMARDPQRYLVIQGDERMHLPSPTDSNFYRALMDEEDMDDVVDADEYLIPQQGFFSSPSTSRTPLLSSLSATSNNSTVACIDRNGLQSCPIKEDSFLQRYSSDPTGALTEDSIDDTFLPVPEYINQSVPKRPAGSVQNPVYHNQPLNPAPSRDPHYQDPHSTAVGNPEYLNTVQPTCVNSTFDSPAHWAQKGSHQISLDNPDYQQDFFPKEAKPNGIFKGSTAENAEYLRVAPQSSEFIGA
Left-right determination factor 2 (Homo sapiens), sequence (O00292 whole entry, looked up): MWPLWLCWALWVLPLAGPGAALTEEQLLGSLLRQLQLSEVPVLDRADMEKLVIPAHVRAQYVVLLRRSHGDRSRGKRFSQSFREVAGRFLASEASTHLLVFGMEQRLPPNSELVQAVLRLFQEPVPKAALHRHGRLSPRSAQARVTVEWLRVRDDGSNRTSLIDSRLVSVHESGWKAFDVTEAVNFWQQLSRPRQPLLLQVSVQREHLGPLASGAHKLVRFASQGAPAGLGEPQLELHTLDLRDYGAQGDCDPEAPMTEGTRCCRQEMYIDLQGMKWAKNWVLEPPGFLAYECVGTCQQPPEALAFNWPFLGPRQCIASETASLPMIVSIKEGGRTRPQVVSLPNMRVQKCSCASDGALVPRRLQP
Follistatin-related protein 3 (Homo sapiens), sequence (O95633 whole entry, looked up): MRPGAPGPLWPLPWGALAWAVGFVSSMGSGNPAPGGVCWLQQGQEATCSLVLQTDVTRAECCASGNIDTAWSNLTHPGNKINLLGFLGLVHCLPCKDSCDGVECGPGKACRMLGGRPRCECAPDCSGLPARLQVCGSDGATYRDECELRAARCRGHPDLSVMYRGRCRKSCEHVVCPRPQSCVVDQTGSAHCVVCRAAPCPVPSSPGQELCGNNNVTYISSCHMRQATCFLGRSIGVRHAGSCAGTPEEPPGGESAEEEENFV

Compound `CCOC(=O)C=Cc1cccc(OC)c1O` has a composite z-score [1] of -0.0095, a composite z-score [2] of -0.349 and a composite z-score [3] of 0.165. The z-score [4] was -1.98 (inactive), the composite z-score [5] was -0.96 and the composite z-score [6] was -0.073. It also gave a composite z-score [7] of -1.71, a composite z-score [8] of -0.631 and a composite z-score [9] of -1.77. The composite z-score [10] was -0.4, the composite z-score [11] was -0.0381 and the z-score [12] was 1.61. For the same compound, the composite z-score [13] was -1.23, the composite z-score [14] was 0.155 and the composite z-score [15] was -0.551. It also gave a composite z-score [16] of -0.122, a composite z-score [17] of -0.212 and a composite z-score [18] of -0.344. It also gave a composite z-score [19] of -0.0817 and a composite z-score [20] of 0.254.

For `O=C1C2C=CC(C(O)c3cccc4ccccc34)N(n3cnnc3)C2C(=O)N1Cc1ccccc1` (stereo not given), the composite z-score [1] was 0.161, the composite z-score [2] was 1.72 and the composite z-score [3] was 0.8. The z-score [4] was 0.228 (inactive), the composite z-score [5] was 0.975 and the composite z-score [6] was -0.181. For the same compound, the composite z-score [7] was 0.402, the composite z-score [8] was 0.529 and the composite z-score [9] was -0.13. For the same compound, the composite z-score [10] was 0.668, the composite z-score [11] was 0.0125 and the z-score [12] was -1.16. The composite z-score [13] was 0.102, the composite z-score [14] was 0.197 and the composite z-score [15] was -0.151. It also gave a composite z-score [16] of 1.06, a composite z-score [17] of -0.309 and a composite z-score [18] of 2.2. It also gave a composite z-score [19] of 0.67 and a composite z-score [20] of 0.274.

In the case of `[N-]=[N+]=NCc1ccccc1[C@H]1OC(c2ccc(OCCCO)cc2)=N[C@@]1(Cc1ccccc1)C(=O)NCC(O)CO` (stereo not given in full), the composite z-score [1] is reported as 1.27, the composite z-score [2] is reported as 0.847 and the composite z-score [3] is reported as 1.21. For the same compound, the z-score [4] was -0.807 (inactive), the composite z-score [5] was 0.782 and the composite z-score [6] was 1.27. The composite z-score [7] was -0.187, the composite z-score [8] was -0.751 and the composite z-score [9] was -0.651. For the same compound, the composite z-score [10] was 0.33, the composite z-score [11] was 1.13 and the z-score [12] was -1.38. For the same compound, the composite z-score [13] was -0.524, the composite z-score [14] was 1.52 and the composite z-score [15] was 0.564. For the same compound, the composite z-score [16] was 0.507, the composite z-score [17] was 0.128 and the composite z-score [18] was 1.9. For the same compound, the composite z-score [19] was 1.51 and the composite z-score [20] was 0.131.

With `O=C(NCc1ccccc1)[C@@H]1c2ccccc2C(=O)N(Cc2cc(F)cc(C(F)(F)F)c2)[C@H]1c1ccc(CO)cc1` the composite z-score [1] was 1.09, the composite z-score [2] was 0.125 and the composite z-score [3] was 0.519. The z-score [4] was -0.945 (inactive), the composite z-score [5] was 0.29 and the composite z-score [6] was 0.243. It also gave a composite z-score [7] of -0.0881, a composite z-score [8] of 0.588 and a composite z-score [9] of -0.0135. For the same compound, the composite z-score [10] was 0.517, the composite z-score [11] was 1.44 and the z-score [12] was -0.132. The composite z-score [13] was -0.244, the composite z-score [14] was -0.174 and the composite z-score [15] was -0.707. For the same compound, the composite z-score [16] was -0.096, the composite z-score [17] was 0.163 and the composite z-score [18] was -0.339. For the same compound, the composite z-score [19] was 1.15 and the composite z-score [20] was 0.258.

With `CN(C)CCCC[C@@H]1NC(=O)[C@@H]2C[C@H](C(=O)NCCCCCCN)[C@H](c3ccc(O)cc3)N2C1=O` the composite z-score [1] was 0.812, the composite z-score [2] was 1.46 and the composite z-score [3] was 0.848. For the same compound, the z-score [4] was -0.0228 (inactive), the composite z-score [5] was 0.987 and the composite z-score [6] was 1. For the same compound, the composite z-score [7] was 0.734, the composite z-score [8] was 0.849 and the composite z-score [9] was 1.05. For the same compound, the composite z-score [10] was 1.41, the composite z-score [11] was 1.42 and the z-score [12] was -0.379. The composite z-score [13] was 0.984, the composite z-score [14] was 0.98 and the composite z-score [15] was 1.02. For the same compound, the composite z-score [16] was 0.178, the composite z-score [17] was 0.584 and the composite z-score [18] was -0.172. It also gave a composite z-score [19] of 1.7 and a composite z-score [20] of 0.629.

In the case of `C=CCC(OC(C)=O)[C@@H]1[C@@H](N(Cc2ccc(-c3cccc(C(F)(F)F)c3)o2)C(=O)c2ccc(C)cc2)c2cc(OCCCO)ccc2N1C(=O)c1ccc2ccccc2n1` (stereo not given in full), the composite z-score [1] is reported as 0.273, the composite z-score [2] is reported as -0.164 and the composite z-score [3] is reported as 0.253. For the same compound, the z-score [4] was 0.168 (inactive), the composite z-score [5] was 0.453 and the composite z-score [6] was -0.124. For the same compound, the composite z-score [7] was -0.0487, the composite z-score [8] was 0.483 and the composite z-score [9] was 0.381. For the same compound, the composite z-score [10] was 1.4, the composite z-score [11] was -0.172 and the z-score [12] was -0.462. The composite z-score [13] was 0.435, the composite z-score [14] was -0.619 and the composite z-score [15] was -0.253. The composite z-score [16] was -0.0478, the composite z-score [17] was 0.278 and the composite z-score [18] was 0.276. The composite z-score [19] was -0.0885 and the composite z-score [20] was 1.31.
